Screening results deposited in PubChem BioAssay by Buhrlage Lab, Dana-Farber Cancer Institute and Novartis Institutes for BioMedical Research (Cambridge, Mass).
USP28 block: blocks human USP28 ubiquitin-rhodamine cleavage; purified USP28, Ub-rhodamine cleavage fluorescence, 30 min; inhibition, % at 25 µM; 47,000 compounds, 3% hits
USP17 block: blocks human USP17 ubiquitin-rhodamine cleavage | A8MUK1 | purified USP17, Ub-rhodamine cleavage fluorescence, 3 h | inhibition, % at 50 µM | 47,000 compounds, 6.5% hits | AID 1645855
USP8 inh: human USP8 deubiquitinase inhibition | purified USP8, Ub-rhodamine cleavage fluorescence, 30 min | 47,000 compounds, 4.2% hits | AID 1645853 | inhibition, % at 20 µM | P40818
USP30 block: human USP30 deubiquitinase inhibition; purified USP30, Ub-rhodamine cleavage fluorescence; AID 1645860; inhibition, % at 25 µM; 47,000 compounds, 5.3% hits
Target sequence (Q70CQ3 whole entry, looked up): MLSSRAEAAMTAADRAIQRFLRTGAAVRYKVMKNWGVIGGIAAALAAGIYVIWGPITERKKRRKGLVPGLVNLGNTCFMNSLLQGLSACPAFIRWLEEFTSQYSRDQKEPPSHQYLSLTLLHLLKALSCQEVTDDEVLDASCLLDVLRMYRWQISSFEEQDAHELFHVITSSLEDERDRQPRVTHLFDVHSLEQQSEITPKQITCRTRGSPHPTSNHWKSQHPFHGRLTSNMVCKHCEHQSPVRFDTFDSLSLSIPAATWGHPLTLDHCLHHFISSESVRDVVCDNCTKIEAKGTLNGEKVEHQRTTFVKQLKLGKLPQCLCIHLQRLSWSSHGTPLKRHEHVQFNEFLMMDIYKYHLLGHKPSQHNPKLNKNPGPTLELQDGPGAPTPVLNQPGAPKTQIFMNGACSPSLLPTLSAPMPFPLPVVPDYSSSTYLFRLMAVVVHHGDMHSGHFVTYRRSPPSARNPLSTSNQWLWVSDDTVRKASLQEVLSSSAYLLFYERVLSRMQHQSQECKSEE
USP10 inh: inhibitors of human USP10 deubiquitinase | Q14694 | inhibition, % at 20 µM | 47,000 compounds, 1.1% hits | purified USP10, Ub-rhodamine fluorescence, 60 min
Hits are given with their value; n = inactive; x = no result shown. An excerpt weighted towards active compounds, which were near 14% of everything screened. Rule as the data show it: active = inhibition above about 30%; inactive = the rest.

SMILES | USP28 block | USP17 block | USP8 inh | USP30 block | USP10 inh
Cc1ccc(NC(=O)NC2CCN(c3nc4cccnc4n(C)c3=O)CC2)c(C)c1 | n | n | n | n | n
COc1ccc(CNCc2c(C(=O)O)n(Cc3ccc(F)cc3Cl)c3cc(C)ccc23)cc1 | n | 57 | n | 63 | n
Brc1ccc(C2=CC(c3cccs3)n3c(nc4ccccc43)N2)s1 (configuration not stated) | n | n | 41.6 | n | n
COc1ccc(CCNCc2cc3c(C(C)(C)C)nn(-c4ccccc4)c3[nH]c2=O)cc1OC | n | n | 46 | n | n
CCN(CCCNC(=O)c1ccc(Cn2c(=O)[nH]c3ccccc3c2=O)cc1)c1ccccc1 | n | 58.5 | n | n | n
CN(C)CCNC(=O)c1ccc2ccc(N(C)Cc3ccccc3)n2c1 | n | n | n | n | n
Cc1ccc(CN2Cc3cc4ccccc4nc3OC2=O)o1 | n | 42 | n | n | n
Cc1nc(SCC(=O)Nc2ccc(S(N)(=O)=O)cc2)c2cnn(-c3ccccc3)c2n1 | n | n | n | n | 41.4
O=C1NCCNC(=O)C2(C/C=C/COc3ccccc31)CCCN(Cc1cncs1)C2 (configuration not stated) | n | n | n | n | n
Cc1ccc(NC(=O)CC2Nc3ccccc3NC2=O)cc1[N+](=O)[O-] (configuration not stated) | n | 41.0 | 65.8 | 48.8 | n
COc1ccc(Br)c(-c2nc(CS(=O)(=O)c3ccc(F)cc3)no2)c1 | n | n | n | 38 | n
Cc1nc2ccc(NC(=O)COc3ccccc3F)cc2s1 | n | n | n | n | n
COc1ccc(C(c2c[nH]c3ccccc23)c2c[nH]c3ccccc23)cc1O | n | n | 38 | n | n
CC1(C)Cc2nc(-c3ccccc3)nc(SCC(=O)Nc3ccccc3)c2CO1 | n | n | n | n | n
CCOc1ccccc1NC(=O)CN1C(=O)c2cccc3cccc1c23 | n | n | 68 | n | n
CCCCCn1c(=O)c2sccc2n2c(CCC(=O)NC3CCCCCC3)nnc12 | n | 35.5 | n | n | n
CN1CCCc2cc(C(=O)NCCCN3CCCC3=O)sc21 | n | n | n | n | n
Cc1cc(NCC(=O)Nc2cccc(F)c2)n2nc(-c3cccnc3)nc2n1 | n | n | n | n | n
Cc1cccn2c(=O)c3cc(C(=O)NCCCOC(C)C)n(Cc4ccccc4)c3nc12 | n | n | n | n | n
Cc1ccc(C(=O)Nc2ncnc3oc(-c4ccccc4)c(-c4ccccc4)c23)cc1 | n | n | 61 | n | n
CCCc1ccc(S(=O)(=O)NCc2ccccc2F)cc1 | n | n | n | n | n
CC1CCN(CCNC(=O)c2cc3cn(C4CC4)cc3s2)CC1 | n | n | 54 | n | n
O=S(=O)(Nc1ccccc1Cc1ccccc1)c1ccc(Cl)cc1 | n | n | n | 31.4 | n
CC(C)c1ccc(N2CCN(Cc3ccc(F)cc3F)C2=O)cc1 | n | n | n | n | n
COc1ccc(C(=O)Nc2ccc3c(N4CCOCC4)ncnc3c2)cc1 | n | n | n | n | n
CC(=O)c1cc(C)c(O)c(C)c1O | n | n | n | n | n
CC(C)c1ccc(N2CCN(CC3CCCCC3)C2=O)cc1 | n | n | n | n | n
